Laboratory results reported in ChEMBL document CHEMBL3988442, “University of Dundee, Small-Polar-MMV Screening Library” (2021).
The whole screen tested about 38,000 compounds, of which about 1,200 (3.2%) showed an effect of 50% or more. The median lay at about -58%. What follows is part of a selection rich in strong results, with near analogues and random picks from the rest.

Test system: Plasmodium falciparum
Experiment: Calibr Malaria Delayed Death Assay SOP
Format: functional, organism-based
Design: scale not given: in the data most compounds retested in dose-response had high values
Conditions: concentration 4.99e-06 (unit not given; other assays of the set use mol/L)

| SMILES | Percent Effect [%] |
| --- | --- |
| Cc1cc(S(=O)(=O)N2CCCN3CCCC3C2)ccc1F (stereo not drawn) | 67.89 |
| Fc1cccc(N2CCCC3(CN(Cc4cccnc4)CCO3)C2)c1.O=C(O)C(F)(F)F.O=C(O)C(F)(F)F.O=C(O)C(F)(F)F (stereo not drawn) | 64.23 |
| O=C(NCCCn1ccnc1)c1cccnc1OCC(F)(F)F | -158.9 |
| CC(C)c1nn(C)c(Cl)c1CNCC(=O)N1CCN(C)CC1.Cl | -109.8 |
| FC1(F)CCNCC12CCN(c1ncccn1)C2 (stereo not drawn) | 17.29 |
| COCCN(C)C[C@@H]1CN(C(=O)c2cccc(C#N)c2)C[C@@H]1CO | -70.73 |
| Cc1ccsc1CN(CCCC(F)(F)F)Cc1ccccn1 | -90.49 |
| Cn1ncc2c(=O)[nH]c(CN3CCCC3c3cccs3)nc21 (stereo not drawn) | -14.29 |
| Cc1nnc([C@@H]2CC[C@@H]3[C@@H](CCN3C3CCC3)O2)o1 | -20.01 |
| COCCNC(=O)Cn1cc(NC(=O)c2cccc(Cl)c2Cl)cn1 | -59.07 |
| COCCC(=O)N1CCC2(CCN(Cc3ccc(C)cc3)CC2)C1.O=C(O)C(F)(F)F | -50.1 |
| O=C(Cn1nc(N2CCOCC2)ccc1=O)Nc1nccs1 | -91.76 |
| Cc1ccc(NCCCc2c(C)noc2C)nn1 | -93.73 |
| O=S(=O)(c1ccccc1)N1CCC[C@]2(C[C@@H](OCC3CC3)CO2)C1 | -64.42 |
| CC(=O)N1CCCN(Cc2ccon2)c2ccccc21 | -25.97 |
| COCC(O)CNc1ccc(C#N)cc1C(F)(F)F (stereo not drawn) | -11.9 |
| CC(=O)c1c(C)nn(CC(=O)Nc2ccc(F)cc2)c1C | -45.58 |
| O=C(O)C(F)(F)F.O[C@@H]1CCN(CC2CCOC2)[C@H]1Cc1ccccc1 (stereo partly drawn) | -110.3 |
| CCNC(=O)c1ccnc(CC2COc3c(cccc3OC)C2)c1 (stereo not drawn) | -85.49 |
| CN(C)c1cc(C(=O)Nc2cccnc2N2CCSCC2)ccn1 | -48.21 |
| Cc1ccccc1Oc1ncccc1CNC1CCC1 | 31.34 |
| COc1cc(C(C)NCc2scnc2C)ccc1SC(F)F (stereo not drawn) | 16.99 |
| Cc1cc(CN2CCC(CNS(=O)(=O)c3c(C)noc3C)CC2)c(C)o1 | 26.64 |

| SMILES | Percent Effect [%] |
| --- | --- |
| O=C(c1ccccn1)N1CCc2ncnc(-c3ccncc3)c2CC1 | -17.27 |
| Fc1cnc(N2C[C@H]3CCC[C@@]3(COc3ccccn3)C2)nc1.O=C(O)C(F)(F)F.O=C(O)C(F)(F)F | 3.485 |
| CC(C)CN1C[C@H]2N(c3ncccn3)CCC[C@@]2(C(=O)NCC2CC2)C1 | -72.47 |
| O=C(CCN1CCCC(CO)(CC2CC2)C1)NCc1cccc(Cl)c1 (stereo not drawn) | 79.46 |
| Cc1cc(N2CCCC(O)(CN(C)C)C2)c2cc3c(cc2n1)OCO3 (stereo not drawn) | 79.58 |
| O=C(O)Cn1nc(C2CC2)c2c(-c3cccs3)ccnc21 | -11.75 |
| Cn1cc(CN2CCCC3(COCCN(c4cccnc4)C3)C2)cn1.O=C(O)C(F)(F)F.O=C(O)C(F)(F)F (stereo not drawn) | -73.12 |
| CCCc1cc(CNC(=O)Cc2cc(C)no2)on1 | -176 |
| CC(NC(=O)CSCC#N)c1ccccc1 (stereo not drawn) | -131 |
| OCC1CCCCN1CCn1ccnc1-c1nc2ccccc2[nH]1 (stereo not drawn) | 10.13 |
| CN1CCN(S(=O)(=O)c2cccc(C#N)c2)c2ccc(F)cc21 | -39.03 |
| COc1ccc(C(C)NC(=O)NCCc2ccc(C)nc2)c(OC)c1 (stereo not drawn) | -63.03 |
| O=C(C1CC1)N1CCC(C(=O)N2CCC(c3ccc(F)cc3)C2)CC1 (stereo not drawn) | -98.79 |
| CNC(=O)c1cn2cc(-c3cccc(Cl)c3)n(CC3CC3)c(=O)c2n1 | 19.26 |
| Cc1ccc(Sc2ccc(CN3CCC4(CCCNC4=O)C3)o2)cc1 (stereo not drawn) | 71.68 |
| O=C1COC2(CCN(C(=O)[C@H]3CCCO3)CC2)CN1Cc1ccccn1 | -79.26 |
| O=C(O)C(F)(F)F.O=C(O)C(F)(F)F.c1cnc(N2CC3(CCN(Cc4ccncc4)C3)C2)nc1 | -113.7 |
| COCCS(=O)(=O)NC(C)c1ccccc1Cl (stereo not drawn) | -65.19 |
| Cn1cc(CNCC(c2ccc(Cl)cc2)n2cccn2)cn1 (stereo not drawn) | 16.07 |
| CC(=O)N1CCCN(CC(C)(O)c2cccc(C(F)(F)F)c2)CC1 (stereo not drawn) | -93.83 |
| OC1(CN2CCCC2)CCCN(Cc2cnc(-c3ccco3)nc2)C1 (stereo not drawn) | -86.93 |
| CC(NC(=O)Cc1ccccc1F)(C(N)=O)c1cccc(Cl)c1 (stereo not drawn) | -10.09 |
| CC1(C)CC(N(Cc2ccncc2)Cc2cccnc2)CC(C)(C)N1.O=C(O)CC(O)(CC(=O)O)C(=O)O | 22.16 |

| SMILES | Percent Effect [%] |
| --- | --- |
| Cc1cccc(C(=O)Nc2cccc3c2CCCC3)n1 | -261.8 |
| O=C(O)C(F)(F)F.c1ccc(CN2CCC3(CC2)CC(Nc2nccs2)CO3)nc1 (stereo not drawn) | 73.68 |
| Cc1noc(C)c1-c1n[nH]c2c1CN(S(=O)(=O)c1cccs1)CC2 | -28.6 |
| COc1ccc(CN2C[C@@H](CN(C)C)[C@@H](CO)C2)c(Cl)c1OC | -21.55 |
| COc1c(C)cnc(CN(C)C2CCCCC2)c1C | 76.34 |
| CC(C)Cc1noc(C2CCCN(C(=O)CCc3cnn(C)c3)C2)n1 (stereo not drawn) | -27.67 |
| c1ccc2sc(N3CCC4(CCCN4Cc4ncc[nH]4)CC3)nc2c1 | 19.28 |
| CCCS(=O)(=O)NCCc1ncc(C)s1 | -127.4 |
| CN1CCCN(c2nccc(-c3c[nH]nc3-c3ccncc3)n2)CC1 | 65.32 |
| O=C(C[C@@H]1COC[C@H]2CN(Cc3ccccc3)C[C@@H]12)N1CCCC1.O=C(O)C(F)(F)F | -13.07 |
| COCCOc1ccccc1CNCC1COC2(CCCC2)O1 (stereo not drawn) | 73.59 |
| CN(C)S(=O)(=O)N1CC[C@]2(O)CCN(Cc3cccc(F)c3)C[C@@H]2C1 | 18.33 |
| COc1c(CNCCc2c[nH]c3ccccc23)c(C)nn1C | -66.3 |
| CN(C)CCN(Cc1ccc(Cl)cc1)C(=O)c1cnccn1 | 32.67 |
| Cc1ccc(N2CCCC(c3[nH]ncc3-c3ccccc3)C2)nn1 (stereo not drawn) | 25.38 |
| Cn1ccnc1CN1CCC2(CC1)CN(c1ccccn1)CCO2.O=C(O)C(F)(F)F.O=C(O)C(F)(F)F | -263.3 |
| Cc1noc(C)c1CN1CCCCC1CCc1ccc(O)cc1 (stereo not drawn) | 50.08 |
| CO[C@H]1CCN(Cc2c(C)noc2C)[C@@H]2CN(Cc3cccnc3)C[C@H]12.O=C(O)C(F)(F)F.O=C(O)C(F)(F)F.O=C(O)C(F)(F)F | -19.09 |
| COC1CN(C(=O)NCC(N)=O)CCC(=O)N(C)c2ccccc21 (stereo not drawn) | -44.55 |
| CCN(CC)C(=O)COc1ccnc2cc(OC)ccc12 | -91.77 |
| CCCOC1CCCN(c2ccnc(C(=O)NCc3ccco3)c2)C1 (stereo not drawn) | 63.16 |
| Cc1ccc(N2CCC3(CCN(Cc4ccccn4)CC3)CC2)nn1 | -24.83 |
